Measured values published in PubChem BioAssay (Tox21).
Values without a mark were called inactive. Calls come from the whole dose curve; as a rule, active = well fitted curve in the direction sought with a large enough effect in the repeat runs; inconclusive = weak or mixed curves; inactive = flat fitted curve, though single readings scatter.

assay: qHTS assay to test for compound auto fluorescence at 460 nm (blue) in HepG2 cells (AID 720687); conditions: autofluorescence 405/460 nm, 1 h; series mostly up to 91.3 µM; fluorescence, % of fluorescent control: at the top concentration
Excerpt: U.S. Tox21 Program National Center for Advancing Translational Sciences [NCATS] NIH Chemical Genomics Center [NCGC] U.S. Environmental Protection Agency [EPA] National Institutes of Environmental Health Sciences [NIEHS] National Toxicology Program [NTP] U.S. Food and Drug Administration [FDA] Tox21 Assay Overview: Compound auto fluorescence often interferes with screening of the compound library against various biological targets and signaling pathways. Some of these compounds may have fluorophoric properties. Such properties may interfere with the assay outputs resulting in false positives and/or negatives. To decrease such complications and ensure the compound activities are relevant in terms of biological response, the Tox21 10K compound library was screened for auto fluorescence. From the fluorophores used as reporter signals in our screening assays, the auto fluorescence equivalencies of compounds against three fluorophores have been evaluated: Triamterene, Fluorescein and Rose Bengal sodium for blue, green and red fluorescence, respectively. The fluorescence intensities were measured using Excitation/Emission wavelengths at 405/460nm, 485/535nm and 540/590nm for blue, green and red labels, respectively. This assay includes the blue fluorescence data.
Tox21 Assay Protocol Summary: 2,000 HepG2 cells in 5 uL of culture medium (MEM containing 10% FBS) per well were dispensed into black wall/clear bottom 1536-well plates using a Multidrop Combi Dispenser (ThermoFisher Scientific, Waltham, MA). The assay plates were incubated overnight at 37 C to allow cell attachment to the well bottom, followed by the transfer of 23 nL compound or DMSO vehicle by a pintool work station (Kalypsys , San Diego, CA). After the assay plates were incubated for 1 hr at 37 C and 5% CO2, fluorescence intensities in the assay plates were measured by an Envision (PerkinElmer, Shelton, CT) plate reader using three labels for measuring blue, green and red fluorescence at […] 460, 535 and 590 nm respectively.
% is set by controls: 0 for no effect and ±100 for the full control effect.

Row | SMILES | fluorescence, % of fluorescent control
1 | CC(O)CCCCn1c(=O)c2c(ncn2C)n(C)c1=O (stereo not given) | -0.111% [at 46 µM]
2 | CCCCCCCC(=O)N(C)C | -0.0743%
3 | CCCCCCCOC(C)=O | -0.0212%
4 | COc1ccc(Cl)cc1C | -0.164% [at 95.7 µM]
5 | COC(=O)C(c1ccccc1Cl)N1CCc2sccc2C1 (stereo not given) | -0.0159% [at 46 µM]
6 | Cc1ccc(Br)cc1 | 0.0257%
7 | CC(=O)OC/C=C(/C)CCC=C(C)C | -0.0723%
8 | Cc1ccccc1OCC(=O)O | 0.083%
9 | c1cc2ccc3ccc4ccc5cccc6c(c1)c2c3c4c56 | 2.24% [at 3.72 µM]
10 | C/C=C(\C)C=O | 0.0518%
11 | CCN1CCN(C(=O)N[C@@H](C(=O)N[C@@H]2C(=O)N3[C@@H]2SC(C)(C)[C@H]3C(=O)O)c2ccccc2)C(=O)C1=O | 0.0456% [at 46 µM]
12 | O=C(O)Cc1ccccc1Oc1ccc(Cl)cc1Cl | -0.14% [at 46 µM]
13 | CC(=O)OC1CCC(C(C)(C)C)CC1 (stereo not given) | 0.0159%
14 | Cc1ccc(OC(=O)CC(C)C)cc1 | 0.165%
15 | CCc1ncc(C)[nH]1 | 0.0172%
16 | COC(C)(C)CC(C)=O | 0.112%
17 | CCCCCCCCCCCCCC(=O)OCC | 0.104%
18 | CC(C)(C)NCC(O)COc1cccc2c1CCC(=O)N2 (stereo not given) | 0.113% [at 18.6 µM]
19 | COc1cc(OC)cc(OC)c1 | 0.0516% [at 46 µM]
20 | C=C(C)C(=O)OCCOC1CC2CC1C1C=CCC21 (stereo not given) | 0.0011% [at 95.7 µM]

Row | SMILES | fluorescence, % of fluorescent control
21 | CC(C)OC(=O)C(C(=O)OC(C)C)=C1SC=CS1 | 0.0268% [at 46 µM]
22 | COc1ccc2cc(CCC(C)=O)ccc2c1 | 0.0207% [at 18.6 µM]
23 | CCCCCCCCCCCCCCCCN(C)C | -0.0699% [at 3.72 µM]
24 | CC/C=C/CCCCCCCCCCOC(C)=O | -0.183%
25 | CCO/C=C1\N=C(c2ccccc2)OC1=O | -0.0073%
26 | CCCCN(CCCC)CCCCCCN(CCCC)CCCC | 0.0037%
27 | O=C(O)Cc1c(Cl)ccc(Cl)c1Cl | 0.0182%
28 | BrCCOc1ccccc1 | -0.0034%
29 | CCOC(=O)COc1ccc2c(C)c(CCN(CC)CC)c(=O)oc2c1Cl | -0.0036% [at 46 µM]
30 | CC/C=C\CCCCCCCCCCOC(C)=O | -0.0296%
31 | CN(C)c1cc(NC(=O)CNC(C)(C)C)c(O)c2c1C[C@H]1C[C@H]3[C@H](N(C)C)C(=O)C(C(N)=O)=C(O)[C@@]3(O)C(=O)C1=C2O | 0.275% [at 46 µM]
32 | CC(=O)Nc1ccc(S(=O)(=O)Nc2cc(C)on2)cc1 | 0.008% [at 46 µM]
33 | CC(C)OCCO | -0.0826%
34 | Cc1nc2ccc(Cl)cc2[nH]1 | -0.062%
35 | O=c1[nH]c(=O)c2cn[nH]c2[nH]1 | -0.0054%
36 | CCOc1ccccc1OCCN[C@H](C)Cc1ccc(OC)c(S(N)(=O)=O)c1 | -0.024% [at 46 µM]
37 | NNC(=O)CCCCC(=O)NN | 0.0774%
38 | Cc1nnc(C(=O)NC(C)(C)c2nc(C(=O)NCc3ccc(F)cc3)c(O)c(=O)n2C)o1 | 0.0064% [at 46 µM]
39 | O=S(=O)(O)CC(O)CCl (stereo not given) | -0.197%
40 | C=CCCCCCCCCCCCCCC | 0.001% [at 18.6 µM]
